Bioassay records: PubChem BioAssay, National Center for Advancing Translational Sciences (NCATS)
JMJD2A Tudor: inhibitors of human JMJD2A Tudor domain; O75164; AlphaScreen JMJD2A-Tudor / H3K4me3 peptide binding; Potency, µM (highest dose often 114 µM), inactives show top-dose activity change, negative = inhibition, usual class: inhibitors; 390,000 tested, 4.4% active; AID 504339; note: % is set by controls: 0 for no effect and ±100 for the full control effect; nearly all actives have a fitted effect of over 50% in size
Sfp inh: blocks B. subtilis Sfp PPTase activity; 310,000 tested, 3.5% active; Potency, µM, for the others: largest response in the series, negative = inhibition, actives largely listed as inhibitors; Biochemical Sfp PPTase activity, qHTS; Q9F4F7;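 note: the enzyme is Sfp with the accession as filed and its product quenches rhodamine fluorescence; 0% = enzyme reaction without inhibitor and -100% = no enzyme wells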
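Sfp 15 nM + cpd, 15 min RT; start w/ rhodamine-CoA 5 uM, BHQ-2-YbbR 12.5 uM (final); 50 mM Hepes pH 7.6, 10 mM MgCl2, 0.01% NP-40, 0.01% BSA; read 525/598 nm at 0 and 30 min.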
BAZ2B inh: blocks human BAZ2B | Q9UIF8 | AlphaScreen BAZ2B-H3K14Ac peptide displacement | Potency, µM (doses to about 114 µM), for inactives: at the top dose activity change, negative = inhibition, most hits filed as inhibitors | 360,000 tested, 4.4% active; note: % is set by controls: 0 for no effect and ±100 for the full control effect; nearly all actives have a fitted effect of over 60% in size
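Complex of BAZ2B and biotin-H3K14Ac (50 nM apiece) forms over 30 min at RT, then faces library compounds up to 110 uM for another 30 min; AlphaScreen beads added, 20 min dark incubation, luminescence read.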
G9a inh: G9a (human) methyltransferase inhibition; 350,000 tested, 8.8% active; G9a H3K9 monomethylation, AlphaScreen, 2 h; Potency, µM (titrated, usually from 102 µM), for the others: top-dose activity, negative = inhibition, hits mostly inhibitors; Q96KQ7; AID 504332; note: % is set by controls: 0 for no effect and ±100 for the full control effect; nearly all actives have a fitted effect of over 75% in size
Target sequence (Q96KQ7 913-1193 limits assumed): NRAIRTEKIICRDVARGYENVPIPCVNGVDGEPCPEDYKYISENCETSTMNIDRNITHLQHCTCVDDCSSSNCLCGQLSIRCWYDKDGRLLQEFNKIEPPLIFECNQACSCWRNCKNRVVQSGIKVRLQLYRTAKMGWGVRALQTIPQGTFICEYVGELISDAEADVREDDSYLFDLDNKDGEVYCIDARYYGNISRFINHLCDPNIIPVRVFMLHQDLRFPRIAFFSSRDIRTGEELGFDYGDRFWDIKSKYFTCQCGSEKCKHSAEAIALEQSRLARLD
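Compounds were preincubated with 20 nM G9a for 15 min, after which biotinylated H3K9 peptide (500 nM) and SAM (20 uM) started a 2 h room-temperature reaction. Monomethylated product was quantified by antibody-based AlphaScreen chemiluminescence.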
PLK1 PBD block: blocks phosphopeptide binding to human PLK1 polo-box domain. P53350. Plk1 PBD binding of FITC phosphopeptide, fluorescence polarization. Potency, µM, for the others: max response, negative = inhibition, usual class: inhibitors. 360,000 tested, 2.8% active. AID 720504; note: series mostly up to about 57 µM; % is set by controls: 0 for no effect and ±100 for the full control effect; nearly all actives have a fitted effect of over 65% in size
HP1b binding inh: HP1-beta chromodomain-methylated histone interaction inhibition. AlphaScreen HP1-beta / biotin-H3K9me3 peptide binding. P83916. Potency, µM (titrated, usually from 114 µM), without a hit: top-dose activity change, negative = inhibition, actives largely listed as inhibitors. 390,000 tested, 0.56% active. AID 540317; note: nearly all actives have a fitted effect of over 70% in size
Target sequence (P83916 whole entry, looked up): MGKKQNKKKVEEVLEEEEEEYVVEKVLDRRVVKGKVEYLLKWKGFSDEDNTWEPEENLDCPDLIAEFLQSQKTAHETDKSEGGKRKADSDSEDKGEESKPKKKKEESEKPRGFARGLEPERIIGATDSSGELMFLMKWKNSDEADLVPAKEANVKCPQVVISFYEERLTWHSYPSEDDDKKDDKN
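AlphaScreen: HP1-beta (50 nM) preformed 30 min with biotin-H3(1-18)K9me3 peptide (50 nM) in PBS pH 7.4, 0.01% Tween-20. Compound added for 30 min at RT, then streptavidin donor/nickel chelate acceptor beads (10 ug/mL) for 30 min.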
* marks the source's active call; other numbers are inactive results; ? = inconclusive; / = not tested or not shown; ! = not confirmed by another sample; [ ] = remark or other dose. Rows were chosen to be rich in hits. Some 12% of all compounds tested hit in one or more screens of this group. Calls come from the whole dose curve; as a rule, active = well fitted curve in the direction sought with a large enough effect; inconclusive = small, poorly fitted or top-dose-only effect, or another doubt; inactive = no such curve, though single readings can be large; an effect the other way counts as inactive or inconclusive. Potency is the fitted concentration of half-maximal effect.

SMILES	JMJD2A Tudor	Sfp inh	BAZ2B inh	G9a inh	PLK1 PBD block	HP1b binding inh
CCCCCCCCCCCCCC(=O)O[C@@H]1[C@@H](C)[C@@]2(O)[C@@H](C=C(CO)C[C@@]3(O)C(=O)C(C)=C[C@@H]23)C2C(C)(C)[C@@]21OC(C)=O (stereo not given in full)	/	/	/	7.9µM*!	/	/
O=C1NC(=O)C(=Cc2coc3ccccc3c2=O)C(=O)N1	-22%	40µM*	/	35µM*	11µM*	-2%
CCOc1ccc(-n2c(-c3ccoc3)nc3ccccc3c2=O)cc1	-7%	-27%	-18%	?	-12%	-1%
CC(C)(C)C(=O)OC[N+](C)(C)CCOC(=O)C(O)(c1ccccc1)C1CCCC1 (stereo not given)	-5%	9%	4%	7%	-14%	-2%
COc1cccc(CN2CCN(C(=O)Cc3ccccc3OC)CC2)c1	-5%	8%	-10%	/	-8%	30%
Cc1cccn2c(=O)c(C=Nc3ccccc3)c(NCc3ccco3)nc12	-24%	50µM*	?	50µM*	-8%	35%
O=C(CO)C(O)C(O)C(O)CO (stereo not given)	56µM*	5%	8%	4%[12.7 µM]	27µM*	13%
CCC1(CC)C(=O)NC(=O)NC1=O	/	13%	/	30%[59 µM]	/	/
COc1ccc(-n2c(O)c(/C=C3\C=Nc4ccc(Br)cc43)c(=O)[nH]c2=O)c(OC)c1	?	-21%	?	32µM*	2.1µM*	5%
Clc1ccc(CCNCc2ccncc2)c(Cl)c1	32µM*	-16%	50µM*	4µM*	-9%	-6%
O=C1CC(c2ccc(C(F)(F)F)cc2)c2c(c3ccccc3oc2=O)O1 (stereo not given)	-15%	/	-8%	0%[59 µM]	/	8%
O=C(NC(Cc1ccccc1)C(=O)N1CCC2(CC1)OCCO2)C1CCCCC1 (stereo not given)	-5%	2%	?	/	-2%	10%
[O]=[Sb]([OH])([OH])[c]1ccccc1	-30%	/	/	/	/	4%
Clc1ccc2c(c1)C(c1ccccc1Cl)=NCc1nnc(N3CCN(CCOc4ccccc4)CC3)n1-2	-31%	-23%	45µM*	?	-2%	-8%
CC(=O)N1N=C(c2c(O)n(C)c(=O)n(C)c2=O)CC1c1ccccc1 (stereo not given)	-29%	-15%	-22%	40µM*	-7%	55%
N[C@@H](Cn1ccc(=O)c(O)c1)C(=O)O	/	/	/	10µM*	/	/
CN(C(=O)COC(=O)c1ccc([N+](=O)[O-])cc1Cl)C1CCCCC1	-23%	-3%	?	?	5%	8%
N#CC1=C(N)Oc2c(c(=O)oc3ccccc23)C1c1ccc([N+](=O)[O-])o1 (stereo not given)	-35%	?	?	/	21µM*	-10%
CCCCn1c(O)c(C(CC)=NCCN2CCOCC2)c(=O)[nH]c1=O	-14%	-25%	?	?	-12%	32%
COc1cccc(-n2c(CN3CCOCC3)nc3ccc([N+](=O)[O-])cc3c2=O)c1	-17%	?	-7%	45µM*	-16%	12%
CCOc1ccc(N2C(=O)/C(=C\c3cccs3)C(=O)NC2=S)cc1	35µM*	13µM*	-33%	7.1µM*	2.7µM*	23%
O=C(CN1CCCCC1)c1ccc(OC(F)F)cc1	-21%	4%	-29%	?	-8%	40%
Cc1oc(-c2ccccc2Cl)nc1CN1C(=O)CN=C(c2ccccc2)c2ccccc21	?	-19%	?	40µM*	3%	4%
CN1C(=O)C(=Cc2ccc(N3CCOCC3)o2)C(=O)N(C)C1=O	0%	?	-27%	?	106%	16%
COc1ccccc1-c1nn2c(=O)cc(CN3CCN(C(=O)COc4ccccc4Cl)CC3)nc2s1	-16%	/	-4%	9%[59 µM]	/	12%[57 µM]
